Source: PubChem BioAssay (Broad Institute)
Compounds with a hit are over-represented: about 2.3% of the library has one in this group of screens.
C diff growth: inhibitors of Clostridium difficile growth | Clostridium difficile clinical isolate growth, OD600, 24 h; active compounds read low | growth activity, negative = inhibition, % at 16 µg/mL (by protocol) | 86,000 compounds, 0.25% hits;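 active means mean growth activity at or below -80% and every replicate also at or below -80%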;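 further: 0% = DMSO wells and -100% = levofloxacin 16 µg/mL wells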
Pf Dd2 growth: inhibitors of Plasmodium falciparum Dd2 growth. P. falciparum Dd2 growth, SYBR Green, 72 h; active compounds read low. activity change, % at 10 µM. 94,000 compounds, 2.3% hits. AID 1159554; in the data active means activity change below about -80%
Active calls of the source: *; u = inconclusive; x = no result given; ! = a repeat was not active.

SMILES	C diff growth	Pf Dd2 growth
COc1ccc2c3c(n(C)c2c1)[C@@H](CO)N(C(=O)c1ccc(F)cc1)CC31CCN(C(=O)Nc2ccc(F)cc2)CC1	7.2	-86.7*
COc1ccccc1C#Cc1ccc([C@H]2[C@H](C#N)N(C(=O)C3CC3)[C@H]2CO)cc1	5.3	-36.8
CN(C)C(=O)c1cccc(-c2cccc(-c3nc(C(=O)NC4CCCCC4)cc4c3[C@@H](CCO)N([S@](=O)C(C)(C)C)C4)c2)c1	x	-87.2*
C[C@@H]1CCCCO[C@@H](CN(C)Cc2ccc(C(=O)Nc3ccccc3N)cc2)[C@@H](C)CN([C@H](C)CO)C(=O)c2cc(NS(=O)(=O)c3ccc(Cl)cc3)ccc2O1	5.7	u
N#C[C@@H]1[C@@H](c2ccc(C#CC3CC3)cc2)[C@H](CO)N1S(=O)(=O)c1ccccc1	0.2	-63.6
N#Cc1ccc(-c2ccc3c(c2)[C@H]2[C@H](CCN2C(=O)C2CCCC2)[C@H](CO)N3)cc1	-6.3	-85.8*
COc1ccc(S(=O)(=O)Nc2ccc3c(c2)C(=O)N([C@H](C)CO)C[C@@H](C)[C@@H](CN(C)C(=O)Nc2cccc4ccccc24)OCCCC[C@@H](C)O3)cc1	x	-85.7*
C[C@H]1CCCCO[C@H](CN(C)S(=O)(=O)c2ccc(Cl)cc2)[C@@H](C)CN([C@@H](C)CO)C(=O)c2cc(NC(=O)c3ccccc3)ccc2O1	7.9	-80.7*
COc1ccc2c3c(n(C)c2c1)[C@H](CO)N(C(=O)C1CCCC1)CC31CCN(C(=O)Nc2cccc(F)c2)CC1	4.6	-56.0
C[C@H](CO)N1C[C@H](C)[C@H](CN(C)S(=O)(=O)c2cccc(F)c2)Oc2ncc(C#Cc3ccc(F)cc3)cc2C1=O	6.5	-68.3
CO[C@@H]1CN(C)C(=O)c2cc(NS(C)(=O)=O)ccc2OC[C@H](C)N(C(=O)c2ccc3c(c2)OCO3)C[C@@H]1C	x	8.4
CN1C(=O)c2cc(NC(=O)C3CCC3)ccc2OC[C@H]2O[C@H](CC(=O)NCC3CCCCC3)CC[C@H]21	-5.5	-22.9
C[C@@H]1CCCCO[C@H](CN(C)C(=O)Nc2cccc3ccccc23)[C@@H](C)CN([C@@H](C)CO)C(=O)c2cc(NS(=O)(=O)c3ccccc3)ccc2O1	-22.8	-87.8*
CO[C@H]1CN(C)C(=O)c2cc(NS(=O)(=O)c3ccc(C)cc3)ccc2OC[C@@H](C)N(Cc2nccs2)C[C@@H]1C	2.6	-47.2
Fc1cccc(-c2ccc([C@@H]3[C@@H]4CN(Cc5nccs5)C[C@H]3N4)cc2)c1	63.6	-47.2
Cc1noc(C)c1S(=O)(=O)Nc1ccc2c(c1)C(=O)N([C@@H](C)CO)C[C@@H](C)[C@@H](CN(C)C(=O)Nc1ccc(C(F)(F)F)cc1)OCCCC[C@H](C)O2	2.6	-81.7*
C[C@H]1CCCCO[C@H](CN(C)S(=O)(=O)c2ccc(Cl)cc2)[C@@H](C)CN([C@@H](C)CO)C(=O)c2cc(NS(=O)(=O)c3ccccc3)ccc2O1	0.2	-89.7*
O=C(c1cccnc1)N1C[C@@H]2[C@H](c3ccccc31)[C@@H](CO)N2C(=O)Nc1ccccc1	2.0	-2.1
C[C@H](CO)N1C[C@H](C)[C@@H](CN(C)C(=O)c2cccc(F)c2)Oc2ncc(/C=C/c3ccccc3)cc2C1=O	0.4	u
O=C(Nc1ccc(-c2ccccc2)cc1)[C@@H]1[C@@H](CO)[C@@H]2Cn3c(cccc3=O)[C@@H]2N1CC1CCCC1	8.4	-55.0
COc1ccc(S(=O)(=O)N2CC3(CN(C(=O)c4cccnc4)[C@@H](CO)c4c3c3ccc(OC)cc3n4C)C2)cc1	2.9	-47.1
Fc1ccc(CN2[C@@H]3CNC[C@H]2C3c2ccc(-c3ccccc3)cc2)cc1 (some centres not stated)	13.1	26.5
N#C[C@@H]1[C@@H](c2ccccc2)[C@@H](CO)N1C(=O)c1cccnc1	-18.1	43.0
CC(C)CC#Cc1ccc2c(c1)O[C@@H](CN(C)Cc1cccc(F)c1)[C@H](C)CN([C@@H](C)CO)S2(=O)=O	5.0	-84.5*
COc1ccc(NC(=O)Nc2ccc3c(c2)[C@@H]2C[C@@H](CC(=O)N[C@@H](C)c4ccccc4)O[C@@H](CO)[C@@H]2O3)cc1	0.5	-29.8
COc1ccccc1S(=O)(=O)N(C)C[C@H]1Oc2cc(C#CCC(C)C)ccc2S(=O)(=O)N([C@@H](C)CO)C[C@@H]1C	14.0	-69.6
CC=Cc1ccc2n(c1=O)C[C@H]1[C@H](CO)[C@@H](C(=O)N3CCc4ccccc4C3)[C@@H]2N1CC (mixture of isomers)	6.3	x
C[C@@H]1CN([C@H](C)CO)C(=O)c2cccc(NC(=O)Nc3cccc4ccccc34)c2O[C@@H]1CN(C)S(=O)(=O)c1cn(C)cn1	2.4	-49.1
O=C(C1CC1)N1C[C@@H]2N[C@H](C1)C2c1ccc(-c2cccc(F)c2)cc1 (some centres not stated)	0.9	-81.4*!
COc1ccc2c3c([nH]c2c1)[C@@H](CO)N(Cc1cccc(Cl)c1)CC31CCN(C(C)=O)CC1	7.3	-88.4*
